Assay results as given in the antibiotic and cytotoxicity screens of Wong et al. (2023).
The campaign covered roughly 39,000 compounds. About 1,500 (3.8%) were called active. This is one part of a sample in which actives are shown more often than they occur.

The compounds below were run on HSkMC (human skeletal muscle cells) (assay: cytotoxicity call (relative viability < 0.9)). Conditions: 10 µM.

| SMILES | cytotoxicity call |
| --- | --- |
| C[C@@H]1CN([C@@H](C)CO)C(=O)c2cc(NC(=O)Nc3cccc4ccccc34)ccc2O[C@@H](C)CCCCO[C@H]1CN(C)C(=O)Nc1ccc2c(c1)OCO2 | inactive |
| COc1ccc2c3c([nH]c2c1)[C@@H](CO)N(C[C@]13CCN(CC1)Cc1cc(on1)-c1ccccc1)C(=O)Nc1ccc(cc1)F | active |
| C[C@@H]1CCCCO[C@H](CN(C)S(=O)(=O)c2cccs2)[C@H](C)CN([C@@H](C)CO)C(=O)c2cc(NC(=O)Nc3ccc(C(F)(F)F)cc3)ccc2O1 | active |
| O=C(C[C@@H]1CC[C@@H](NC(=O)CN2CCOCC2)[C@@H](CO)O1)NCCc1ccccc1 | inactive |
| C[C@@H]1CCCCO[C@@H](CN(C)S(=O)(=O)c2cccs2)[C@H](C)CN([C@H](C)CO)C(=O)c2cc(NC(=O)CCC(F)(F)F)ccc2O1 | inactive |
| C[C@@H]1CN([C@@H](C)CO)C(=O)Cc2cc(NC(=O)Nc3ccccc3)ccc2O[C@@H]1CN(C)C(=O)Nc1ccc(C(F)(F)F)cc1 | inactive |
| COCC(=O)N1CC[C@]2(CC1)CN([C@H](CO)c1c2c2ccc(cc2n1C)OC)C(=O)Nc1ccccc1F | inactive |
| C[C@H]1CN([C@@H](C)CO)C(=O)c2cc(NC(=O)CCCCCC(=O)Nc3ccccc3N)ccc2O[C@H]1CN(C)Cc1ccc(-c2ccccc2)cc1 | inactive |
| COc1ccccc1S(=O)(=O)N(C)C[C@@H]1Oc2c(NC(=O)Nc3cccc4ccccc34)cccc2C(=O)N([C@@H](C)CO)C[C@H]1C | inactive |
| C[C@@H]1CN([C@@H](C)CO)C(=O)c2cccc(NC(=O)Nc3ccccc3)c2O[C@@H]1CN(C)Cc1ccc(C(F)(F)F)cc1 | inactive |
| Cc1noc(C)c1S(=O)(=O)Nc1ccc2c(c1)C(=O)N([C@H](C)CO)C[C@@H](C)[C@@H](CN(C)S(C)(=O)=O)OCCCC[C@H](C)O2 | inactive |
| CN1C(=O)c2cc(NC(=O)Nc3ccccc3F)ccc2OC[C@@H]2O[C@H](CC(=O)NCc3ccc(-c4ccccc4)cc3)CC[C@H]21 | inactive |
| C[C@@H]1CN([C@H](C)CO)C(=O)c2cccc(NS(=O)(=O)c3ccc(Cl)cc3)c2O[C@@H]1CN(C)C(=O)Nc1ccc(C(F)(F)F)cc1 | active |
| C[C@@H]1CCCCO[C@@H](CN(C)Cc2ccc(Cl)c(Cl)c2)[C@@H](C)CN([C@@H](C)CO)C(=O)c2cc(NC(=O)CCC(F)(F)F)ccc2O1 | inactive |
| Cc1noc(C)c1S(=O)(=O)N(C)C[C@@H]1Oc2ccc(NC(=O)C3CC3)cc2CC(=O)N([C@@H](C)CO)C[C@H]1C | inactive |
| C[C@H]1CN([C@@H](C)CO)C(=O)Cc2cc(NC(=O)Nc3ccc4c(c3)OCO4)ccc2O[C@H]1CN(C)Cc1ccc(Cl)c(Cl)c1 | active |
| CN1C(=O)c2cc(NC(=O)Cc3cccs3)ccc2OC[C@@H]2O[C@H](CC(=O)NCCc3ccncc3)CC[C@H]21 | inactive |
| CCCNC(=O)C[C@H]1CC[C@H]2[C@@H](COc3ccc(NC(=O)Nc4ccc(C#N)cc4)cc3C(=O)N2C)O1 | inactive |
| C[C@H](CO)N1C[C@H](C)[C@H](CN(C)S(=O)(=O)c2ccc(Cl)cc2)Oc2ccc(NC(=O)CCCN(C)C)cc2CC1=O | inactive |
| C[C@]12CC[C@@H]3[C@]4(C=C[C@@]5(C=C4C(=O)c4cc6ccccc6s4)C[C@@H](O)CC[C@]35C)[C@@H]1CC[C@@]2(O)CN1CCC(n2c(=O)[nH]c3ccccc32)CC1 | inactive |
| Cc1noc(C)c1NC(=O)Nc1ccc2c(c1)C(=O)N([C@@H](C)CO)C[C@H](C)[C@@H](CN(C)Cc1ccc(Cl)c(Cl)c1)OCCCC[C@@H](C)O2 | inactive |

| SMILES | cytotoxicity call |
| --- | --- |
| CC(C)(C)[S@@](=O)N1Cc2cc(C(=O)NCCc3ccncc3)nc(-c3cccc(-c4ccc(C#N)cc4)c3)c2[C@H]1CCO | inactive |
| COc1ccccc1C#Cc1cnc2c(c1)C(=O)N([C@H](C)CO)C[C@@H](C)[C@H](CN(C)C(=O)c1ccc3c(c1)OCO3)O2 | inactive |
| COCCN1CCO[C@@H]2CN(Cc3cnn(C)c3)C[C@@H]21 | inactive |
| Cc1ccc(CN)cc1Cl | inactive |
| COc1ccc(CN(C)C[C@H]2Oc3c(NC(=O)Nc4ccc(C(F)(F)F)cc4)cccc3C(=O)N([C@@H](C)CO)C[C@H]2C)cc1 | inactive |
| COc1ccc(S(=O)(=O)Nc2ccc3c(c2)C(=O)N([C@@H](C)CO)C[C@H](C)[C@H](CN(C)Cc2ccc(C(F)(F)F)cc2)OCCCC[C@@H](C)O3)cc1 | inactive |
| C[C@@H]1CCCCO[C@H](CN(C)C(=O)Cc2ccccc2)[C@H](C)CN([C@@H](C)CO)C(=O)c2cc(NC(=O)Cc3ccccc3)ccc2O1 | inactive |
| C[C@@H]1CN([C@@H](C)CO)C(=O)c2cc(NC(=O)Nc3ccccc3)ccc2O[C@@H]1CN(C)Cc1ccc(Oc2ccccc2)cc1 | active |
| O=S(=O)(N1CCOCC1)N1CCCN(S(=O)(=O)N2CCOCC2)CC1 | inactive |
| C[C@@H]1CCCCO[C@H](CN(C)Cc2ccncc2)[C@@H](C)CN([C@H](C)CO)C(=O)c2cc(NC(=O)NC3CCCCC3)ccc2O1 | inactive |
| C[C@@H]1CN([C@H](C)CO)C(=O)Cc2cc(NC(=O)CCN3CCOCC3)ccc2O[C@H]1CN(C)S(=O)(=O)c1ccc(Cl)cc1 | inactive |
| CC1COC2=C1C(=O)C(=O)c1c2ccc2c1CCCC2(C)C (configuration not stated) | active |
| CC1(C(=O)O)CCC2(C)CCC3(C)C(=CC(=O)C4C5(C)CCC(O)C(C)(C)C5CCC43C)C2C1 (configuration not stated) | inactive |
| C[C@H](CO)N1C[C@H](C)[C@H](CN(C)Cc2ccc(Oc3ccccc3)cc2)Oc2ccc(NC(=O)Nc3ccc(F)cc3)cc2CC1=O | inactive |
| C[C@@H]1CN([C@@H](C)CO)C(=O)Cc2cc(NC(=O)Nc3cccc4ccccc34)ccc2O[C@@H]1CN(C)CC1CCCCC1 | inactive |
| CC/C(=C\C(=O)O)c1ccccc1 | inactive |
| C[C@H](CO)N1C[C@H](C)[C@@H](CN(C)S(C)(=O)=O)Oc2cc(C#CCN(C)C)ccc2S1(=O)=O | inactive |
| CCCNC(=O)C[C@@H]1CC[C@H]2[C@H](COc3ccc(NS(=O)(=O)c4ccccc4C)cc3C(=O)N2C)O1 | inactive |
| C[C@H]1CN([C@@H](C)CO)C(=O)Cc2cc(NC(=O)Nc3ccc(F)cc3)ccc2O[C@@H]1CN(C)Cc1ccc(-c2ccccc2)cc1 | inactive |
| C=CC[C@@H](CC(=O)N[C@H](CO)Cc1ccccc1)C(=O)N[C@@H](COC(=O)[C@@H](CC=C)NC(=O)OCC1c2ccccc2-c2ccccc21)Cc1c[nH]c2ccccc12 | active |
| C[C@H]1CN([C@@H](C)CO)C(=O)Cc2cc(NS(=O)(=O)c3cccs3)ccc2O[C@@H]1CN(C)Cc1ccc(Cl)c(Cl)c1 | inactive |

| SMILES | cytotoxicity call |
| --- | --- |
| C1CCC(C(C[C@H]2CCCCN2)C2CCCCC2)CC1 | inactive |
| Cn1cncc1CN1CCO[C@]2(COCCN(S(C)(=O)=O)C2)C1 | inactive |
| COc1ccc(S(=O)(=O)Nc2ccc3c(c2)CC(=O)N([C@H](C)CO)C[C@H](C)[C@H](CN(C)Cc2ccc(Oc4ccccc4)cc2)O3)cc1 | inactive |
| Cc1noc(C)c1S(=O)(=O)N(C)C[C@H]1Oc2ccc(NS(C)(=O)=O)cc2CC(=O)N([C@@H](C)CO)C[C@H]1C | inactive |
| Cc1ccc(S(=O)(=O)N(C)C[C@H]2OCCCC[C@@H](C)Oc3ccc(NC(=O)Nc4ccc(F)cc4)cc3C(=O)N([C@@H](C)CO)C[C@@H]2C)cc1 | active |
| C[C@@H]1CN([C@H](C)CO)C(=O)c2cc(NC(=O)Nc3ccccc3)ccc2O[C@H]1CN(C)Cc1ccc(C(F)(F)F)cc1 | inactive |
| C[C@@H]1CN([C@@H](C)CO)C(=O)Cc2cc(NC(=O)Cn3cnnn3)ccc2O[C@@H]1CN(C)C(=O)Nc1cccc2ccccc12 | inactive |
| C[C@H](O)C#Cc1cnc2c(c1)C(=O)N([C@@H](C)CO)C[C@@H](C)[C@@H](CN(C)C(=O)Nc1ccc(C(F)(F)F)cc1)O2 | inactive |
| COC(=O)c1c2oc(c1C(=O)OC)C(=O)N[C@H](Cc1ccccc1)Cn1cc(nn1)CNC(=O)[C@H](Cc1ccccc1)NC(=O)N[C@@H](CO)CC2 | inactive |
| CNc1ncnc2c1ncn2[C@@H]1O[C@H](CO)[C@@H](O)[C@H]1O | inactive |
| Cc1ccc(S(=O)(=O)Nc2ccc3c(c2)C(=O)N([C@H](C)CO)C[C@@H](C)[C@H](CN(C)CC2CCCCC2)OCCCC[C@@H](C)O3)cc1 | inactive |
| CN(C)CCCNC(=O)C[C@H]1C=C[C@@H](NS(=O)(=O)c2ccccc2)[C@@H](CO)O1 | inactive |
| C[C@H](CO)N1C[C@H](C)[C@H](CN(C)CC2CCCCC2)OCCCC[C@H](C)Oc2ccc(NC(=O)Nc3ccc(C(F)(F)F)cc3)cc2C1=O | active |
| COc1ccc2c3c([nH]c2c1)[C@@H](CO)N(CC1CCOCC1)C[C@]13CCN(CC1)C(=O)C1CCOCC1 | inactive |
| C[C@@H]1CCCCO[C@@H](CN(C)CC2CCCCC2)[C@@H](C)CN([C@H](C)CO)C(=O)c2cc(NC(=O)Nc3ccccc3)ccc2O1 | inactive |
| C[C@@H]1CN([C@@H](C)CO)C(=O)Cc2cc(NC(=O)Nc3ccc(F)cc3)ccc2O[C@H]1CN(C)Cc1ccc(Oc2ccccc2)cc1 | inactive |
| C[C@@H]1CCCCO[C@@H](CN(C)S(=O)(=O)c2ccc(Cl)cc2)[C@H](C)CN([C@@H](C)CO)C(=O)c2cc(NC(=O)Nc3ccc(C(F)(F)F)cc3)ccc2O1 | inactive |
| Cc1cc(-c2cccs2)cc(C)n1 | inactive |
| C[C@@H]1CN([C@H](C)CO)C(=O)Cc2cc(NC(=O)c3ccncc3)ccc2O[C@@H]1CN(C)Cc1ccc(-c2ccccc2)cc1 | active |
